Rows were chosen to be rich in hits. Some 4.7% of all compounds tested hit in one or more screens of this group.
GDH-TPI counter: inhibits GDH-TPI coupling enzymes, artifact for Mtb FBA screen; GDH-TPI coupled enzyme counterscreen, NADH absorbance; actives 1.2% (n = 360,000); inhibition, % at 4.8 µM
CCHFV vOTU inh: CCHFV vOTU protease inhibition | Pep-AMC fluorescence | inhibition, % at 11.5 µM | actives 0.55% (n = 370,000) | AID 651958
FBA Mtb inh: inhibitors of M. tuberculosis fructose-bisphosphate aldolase; purified M. tuberculosis FBA, fluorescence read-out; P9WQA3; actives 2.3% (n = 360,000); inhibition, % at 1 µM; AID 588726; in the data active = inhibition above about 27%
RecA intein inh: Mtb RecA intein splicing inhibition; P9WHJ3; cell-free RecA intein splicing, fluorescence; inhibition, % (concentration not given with the values); actives 0.75% (n = 290,000); in the data active = inhibition above about 30%
VHR inh abs: blocks human VHR1 dual specificity phosphatase; P51452; recombinant VHR phosphatase, pNPP absorbance; inhibition, % at 13.3 µM; actives 0.52% (n = 290,000); AID 1654; in the data active = inhibition above about 50%
3CLpro inhibitor: SARS-CoV 3CLpro protease inhibition | AID 1706 | inhibition, % at 6 µM | P0C6X7 | actives 0.14% (n = 290,000) | recombinant SARS-CoV 3CLpro, quenched FRET peptide cleavage; in the data active = inhibition above about 12%
Of the large screens only hits and unclear results are named; the others gave an inactive call. Rule as the data show it, unless noted: active = inhibition above about 30%; inactive = the rest.

CC(C)[C@@H](C)/C=C/[C@@H](C)[C@H]1CC[C@@H]2[C@]1(C)CCC1[C@]23C=C[C@]2(C[C@@H](O)CC[C@]12C)N(c1cnccn1)O3 (stereo partly specified)	none (no result: GDH-TPI counter, FBA Mtb inh, RecA intein inh, VHR inh abs, 3CLpro inhibitor)
O=C(NCc1ccon1)C1CCC(=O)N(CCc2cccc(F)c2)C1 (stereo unspecified)	none
O=c1cccc(-c2ccccc2)[nH]1	none
Cc1[nH][nH]c(=O)c1C(c1c(C)[nH][nH]c1=O)c1cn(Cc2ccc(F)cc2)c2ccccc12	none (no result: CCHFV vOTU inh, RecA intein inh)
CN(C)c1nc(N)c([N+](=O)[O-])c(NCCO)n1	GDH-TPI counter 51
CSc1nc2ccc3nc(NC(=O)c4cccs4)sc3c2s1	none
Cn1c(=O)n(C)c2cc(/C=N/N=C3/NC(=O)C(CC(=O)O)S3)ccc21 (stereo unspecified)	GDH-TPI counter 38.0
CNC(=O)COC(=O)/C=C/c1nc2ccccc2s1	none
COc1ccc(/C=C2\SC(=O)N(CCn3cnnn3)C2=O)cc1	GDH-TPI counter 38
COc1ccc(-c2nn(-c3ccccc3)cc2/C=N/NC(=O)c2cccc(S(=O)(=O)Nc3ccccc3Cl)c2)cc1	GDH-TPI counter 31.8
CNc1cnc(-c2cccc(C(=O)N3CCOCC3)c2)cn1	FBA Mtb inh 135 (no result: RecA intein inh, VHR inh abs, 3CLpro inhibitor)
CC(=O)OC[C@H]1O[C@@H](Oc2cc3ccc(=O)oc3cc2OC(C)=O)[C@H](OC(C)=O)[C@@H](OC(C)=O)[C@@H]1OC(C)=O	FBA Mtb inh active (no result: RecA intein inh, VHR inh abs, 3CLpro inhibitor)
CC(C)(C)OC(=O)NCc1cc(F)ccc1/C=C/S(=O)(=O)NCc1ccc(F)cc1	none (no result: GDH-TPI counter, FBA Mtb inh, RecA intein inh, VHR inh abs, 3CLpro inhibitor)
CCOC(=O)c1ccc2nc(NC(=O)c3cccs3)sc2c1	GDH-TPI counter 37.8
CC(C)[C@H](NS(=O)(=O)c1ccc(Cl)cc1)C(=O)OCC(=O)c1c(N)n(C)c(=O)n(C)c1=O	none (no result: RecA intein inh, VHR inh abs, 3CLpro inhibitor)
CC(=O)Oc1ccc2cc(-c3cccnc3)c(=O)oc2c1	FBA Mtb inh active (no result: RecA intein inh, VHR inh abs, 3CLpro inhibitor)
CC(=O)c1cccc(S(=O)(=O)N(Cc2cc3cc4c(cc3[nH]c2=O)OCCO4)CC2CCCO2)c1 (stereo unspecified)	none
COc1ccc(CC(=O)Nc2ccc(N3CCOCC3)cc2)cc1OC	none
CC1(C)CC(=O)C2=C(C1)Nc1ccccc1NC2c1ccccn1 (stereo unspecified)	GDH-TPI counter 41.9
COc1cccc(N2CC(=O)Nc3c(oc4nc(-c5ccccc5)cc(C)c34)C2=O)c1	GDH-TPI counter 35
COc1ccc(C=CC(C)=NNC(=O)c2ccncc2)cc1	GDH-TPI counter 54.4 (no result: RecA intein inh, VHR inh abs, 3CLpro inhibitor)
COc1ccc(/C=C(\NC(=O)c2ccc(OC)cc2)C(=O)Nc2ccccc2C(=O)O)cc1	GDH-TPI counter 30.9
CCn1c(CNC(=O)c2cccs2)n[nH]c1=S	none
O=c1cc(-c2ccccc2)oc2ccc(Cl)cc12	none (no result: RecA intein inh, VHR inh abs, 3CLpro inhibitor)
CC(C)Cc1nnc(NC(=O)Cc2ccc([N+](=O)[O-])cc2)s1	none
CS(=O)(=O)Nc1ccc(C(=O)CC(=O)Nc2ccc([N+](=O)[O-])cc2)cc1	GDH-TPI counter 77.1
Cc1ccc2nc(-c3ccc(NC(=O)CSCC(=O)O)cc3)sc2c1	GDH-TPI counter 49.4, FBA Mtb inh 199.3
Cc1cccn2c(=O)c3cc(C(=O)NCC4CCCO4)c(=N)n(C4CCCC4)c3nc12 (stereo unspecified)	FBA Mtb inh active
O=C(N/N=C/c1cccc([N+](=O)[O-])c1)c1cnccn1	none
O=C(CCN1C(=O)S/C(=C\c2ccccc2)C1=O)NC1CCS(=O)(=O)C1 (stereo unspecified)	GDH-TPI counter 36
O=C1NC(=S)N/C1=C/c1cc([N+](=O)[O-])ccc1O	GDH-TPI counter 34
Cc1cc(C)nc(NS(=O)(=O)c2ccc(NC(=O)Cc3ccccc3)cc2)n1	none
COc1ccc(-c2cc(C)no2)cc1S(=O)(=O)Nc1cccc(C)c1	none
O=c1[nH]c2cc3c(cc2cc1CN(CCO)S(=O)(=O)c1ccccc1)OCCO3	GDH-TPI counter 37 (no result: CCHFV vOTU inh)
COc1cc(C(=O)NS(=O)(=O)c2ccccc2C)ccc1Cc1cn(C)c2ccc(NC(=O)OC3CCCC3)cc12	RecA intein inh 37.8, 3CLpro inhibitor 15.3 (no result: GDH-TPI counter, CCHFV vOTU inh, FBA Mtb inh)
Cc1cc(C(=O)N/N=C/c2ccc3c(c2)OCO3)c2ccccc2n1	GDH-TPI counter 40
COC(=O)[C@@]12C[C@@H](CC(=O)N3CCN(C(=O)C4CC4)CC3)C(=O)N(Cc3ccccc3)C1=CCC(C)(C)C2	none (no result: GDH-TPI counter, FBA Mtb inh, RecA intein inh, VHR inh abs, 3CLpro inhibitor)
S=c1[nH]nc(-c2ccncc2)n1/N=C/C=C/c1ccco1	none
COC(CSc1nc(N)c2c3c(sc2n1)CN(C)CC3)OC	GDH-TPI counter 36, FBA Mtb inh 181
COc1cccc(C2C([N+](=O)[O-])=C(N)Oc3c2c(=O)oc2ccccc32)c1 (stereo unspecified)	VHR inh abs 52
COC(=O)/C=C/C1=CN(Cc2ccccc2)CCC1=O	GDH-TPI counter 61 (no result: RecA intein inh, VHR inh abs, 3CLpro inhibitor)
CN(/N=C/c1cccs1)c1cc(=O)n(C)c(=O)[nH]1	GDH-TPI counter 48

Bioassay records: PubChem BioAssay, several laboratories
